GPR151 activ – human GPR151 activation; Q8TDV0; PathHunter beta-arrestin GPR151 cells, luminescence; activation, % at 11.2 µM; actives 1% (n = 650,000); AID 1508602; in the data active = activation above about 4.9%;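 also: 0% = median of compound wells and 100% = cells with positive control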
FBW7 activator – human FBW7 E3 ligase activation, primary screen; Q969H0; AlphaScreen FBW7–phospho-cyclin E peptide binding, activator screen; normalized activity (activation), % at 26.1 µM; actives 0.13% (n = 650,000); in the data active = normalized activity above about 1.9%;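 also: purified mutant Fbw7 with reduced substrate affinity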
TEAD-YAP block – TEAD-YAP interaction inhibition | actives 1.4% (n = 640,000) | HEK-TIYL cells, TEAD-Gal4/YAP UAS-luciferase luminescence | inhibition, % at 9.12 µM | AID 1259422; in the data active = inhibition above about 32%;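 also: 0% = median of test compound wells and 100% = reference inhibitor wells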
MITF primary – blocks human microphthalmia-associated transcription factor | inhibition, % at 2.6 µM | AlphaScreen MITF homodimerization, bead proximity signal | O75030 | actives 0.91% (n = 650,000); in the data active = inhibition above about 50%;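 also: 0% = vehicle wells with protein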
Starred values were filed as active, the others as inactive. Rows were chosen to be rich in hits. Some 3.5% of all compounds tested hit in one or more screens of this group.

SMILES	GPR151 activ	FBW7 activator	TEAD-YAP block	MITF primary
O=C(C1CC(Cc2ccccc2)=NO1)N1CCc2ccccc2C1 (centres undefined)	-1	0	-7	-7
CCCCOc1cccc(C(=O)Nc2cc3nn(-c4ccc(Cl)cc4)nc3cc2C)c1	-2	0	1	8
COc1ccc(OC)c(NC(=O)CCc2nnc3ccc(N4CCCCC4)nn23)c1	2	0	2	4
CCCCC1CN(C(=O)/C=C/c2cnn(C)c2)Cc2ccccc2O1 (centres undefined)	1	0	1	-3
COc1cccc(C(=O)Nc2cccc(OC(=O)c3ccc(C)c(S(=O)(=O)N4CCOCC4)c3)c2)c1	0	0	36*	12
COc1ccc(-c2cnnc(N/N=C/c3ccc(O)c(OC)c3)n2)cc1	2	0	36*	10
COc1cc(CN2CCN(S(=O)(=O)c3ccc(NC(C)=O)cc3)CC2)ccc1OCc1ccccc1	2	0	31	40
COc1ccc(C2CC(=O)C3=C(C2)NC(C)=C(C(=O)OC(C)C)C3c2cccc([N+](=O)[O-])c2)cc1OC (centres undefined)	-1	0	39*	-10
CCCn1c(-c2ccc(N)cc2)nc2ccccc21	-8	0	35*	2
Cc1ccc(NC(=O)CC2Sc3ccccc3NC2=O)cc1Cl (centres undefined)	0	0	7	-20
COC(=O)C1=C(C)NC2=C(C(=O)CC(c3cccs3)C2)C1c1cccs1 (centres undefined)	0	0	4	3
COc1ccc2[nH]c(=O)c(CN(CCN(C)C)C(=O)Nc3ccccc3OC)cc2c1	0	0	-2	3
O=Cc1cccc(Oc2nnnn2-c2ccccc2)c1	0	0	-7	4
COc1ccc(S(=O)(=O)N2CCCC2C(=O)Nc2ccc(Br)cc2)cc1 (centres undefined)	-1	1	-4	12
COc1ccc(-c2nc(NCCCN3CCCC3=O)c3ncn(C(C)C)c3n2)cn1	-2	0	17	10
Nc1nc(Nc2cnccn2)nc2c1ncn2-c1ccsc1	-2	0	43*	13
Cc1nnc(N/N=C/c2ccccc2)[nH]c1=O	0	0	-4	-7
Cn1c(NN)nc2sc3c(c2c1=O)CCC(C(C)(C)C)C3 (centres undefined)	0	0	8	11
CC(C)Oc1ccc(/C=C/c2ccc3cccc(O)c3n2)cc1	-9	0	80*	5
CCOc1ccc(-c2cc(C(=O)N/N=C/c3ccccc3O)[nH]n2)cc1	2	0	50*	0
COC(=O)c1ccc([C@@H]2Nc3ccc(C(=O)O)cc3[C@@H]3C=CC[C@@H]32)cc1	0	-1	12	73*
Nc1ccc(C(=O)Nc2nc3cc4sc(NC(=O)c5ccc(N)cc5)nc4cc3s2)cc1	-1	6.7*	-1	-86
CC1(C)CC(=O)C=C(NNC(=O)c2ccc(O)cc2)C1	0	0	4	-16
O=C(Cn1nnc(-c2ccc(S(=O)(=O)N3CCCC3)cc2)n1)NCc1ccco1	1	0	42*	3
COc1ccc(CCn2cnc3sc4c(c3c2=N)CCCC4)cc1OC	1	0	39*	-6
SMILES	GPR151 activ	FBW7 activator	TEAD-YAP block	MITF primary
COc1ccc(C(=O)Nn2c(C)nc3ccccc3c2=O)cc1	-1	0	6	2
Cc1ccn2cc(-c3cc4c(ccc5ccccc54)oc3=O)nc2c1	-1	0	-11	2
Cc1ccc(S(=O)(=O)NCC(=O)OCC(=O)C23CC4CC(CC(C4)C2)C3)cc1	-2	0	-3	-8
CN(c1ncnc(N)c1[N+](=O)[O-])C1CCS(=O)(=O)C1 (centres undefined)	-1	0	22	10
CCOc1ccccc1Nc1nc(-c2sc(NC(C)=O)nc2C)cs1	-1	0	-5	0
Cn1c(-c2ccccc2)cnc1NC(=O)c1ccccc1	-1	0	57*	4
O=C(Nc1ccc(Oc2ccccc2)cc1)c1ccc(F)c(S(=O)(=O)NCc2ccc(F)cc2)c1	-1	0	42*	20
Cc1ccc(CC(=O)Nc2ccncc2)cc1	1	0	42*	9
CSc1cccc(NC(=O)C2C3C=CC4(O3)C2C(=O)N(Cc2cccnc2)C4C(=O)NC2CCCCC2)c1 (centres undefined)	-1	0	-8	-2
CCOc1ccc(S(=O)(=O)Nc2cc(C(=O)OC)ccc2C)cc1	0	0	55*	1
CCOc1ccc(N2C(=O)NC(=O)/C(=C\c3ccc(O)cc3)C2=O)cc1	0	0	1	-13
Oc1ccc(CCNc2nc(Nc3ccncn3)nc3c2ncn3-c2ccccc2)cc1	-2	0	43*	12
N#C/C(=C\c1ccccc1Cl)c1nc(-c2ccc([N+](=O)[O-])cc2)cs1	0	0	5	-7
COc1ccc(C(NC(=O)c2cccnc2)c2cc(Cl)c3cccnc3c2O)cc1 (centres undefined)	1	0	40*	6
COc1ccc(C2CC(=O)C3=C(C2)NC(C)=C(C(=O)OC(C)C)C3c2cccc(C)c2)cc1OC (centres undefined)	-1	0	52*	4
CCOc1cc(/C=N\NC(=O)c2ccc(N)cc2)ccc1OCc1ccccc1	2	0	-1	7
CCC(CC)NC(=O)c1ccc(OC)cc1OC	1	0	0	-1
COc1ccc(C(=O)Nn2c(SCC(=O)c3ccc(Cl)cc3)nc3ccccc3c2=O)cc1	1	0	77*	-2
COc1ccc(-c2cc(C(F)(F)F)n3nc(C(=O)N4CCN(c5cccc(Cl)c5)CC4)cc3n2)cc1	-1	0	-8	-2
CCOC(=O)c1[nH]c(C)c(C(=O)Nc2cc(F)ccc2F)c1C	0	0	42*	15
COc1ccc(OC)c(-c2cc(Cl)c3c(c2)CC(CNC(=O)C2CCOCC2)O3)c1 (centres undefined)	1	0	16	-11
COc1cccc(-n2c(=O)c3c(n4c(SCCC(C)C)nnc24)-c2ccccc2CC32CCCCC2)c1	1	0	0	-9
FC(F)(F)c1ccc(Cn2cnc3c(NC4CCN(Cc5ccccc5)CC4)nc(Nc4ccccc4)nc32)cc1	-1	0	4	16
O=C1CSC(=O)N1CCN1C(=O)S/C(=C\c2ccc(O)cc2)C1=O	0	0	-19	6
O=C1C(Cl)=C(N2CCOCC2)C(=O)C(Cl)(Cl)C1(Cl)Cl	0	0	1	21
SMILES	GPR151 activ	FBW7 activator	TEAD-YAP block	MITF primary
OCc1nc2ccc(-c3ccc4nc(CO)[nH]c4c3)cc2[nH]1	-6	0	58*	15
O=c1c(Oc2ccc(F)cc2)coc2c(O)c(O)ccc12	0	0	-7	83*
CCN1CCN(S(=O)(=O)CCN2C(=O)c3ccccc3C2=O)CC1	-1	0	3	2
COc1ccc(-c2noc(CN3CCCN(c4ccc(F)cc4)CC3)n2)c(OC)c1OC	0	0	-16	6
CC1CCCC(NC(=O)CSc2cc(=O)n(C)c3ccccc23)C1C (centres undefined)	0	0	6	10
CCc1n[n+](CC(=O)c2ccccc2)c(N)s1	-9	0	57*	11
N#Cc1ccsc1NC(=O)c1ccc2c(c1)CCCC2	-6	0	43*	3
